PGC1a acetyl inh – PGC1a acetylation modulation, inhibitor mode; U2OS PGC1a acetylation, AlphaScreen anti-acetyl-lysine; with virally co-expressed GCN5 acetyltransferase; inhibition, % at 15.6 µM; actives 0.17% (n = 350,000);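 active = every replicate shows inhibition of at least 40%; inconclusive = mean inhibition at least 40% but some replicate below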;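 note: 0% = neutral control wells and 100% = positive control wells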
Env fusion inh – blocks HIV Env-driven cell-cell fusion | HeLa-JRFL Env/CEM21 cell fusion, luciferase | inhibition, % at 12.3 µM | actives 1.1% (n = 360,000);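 active = mean replicate inhibition score of at least 50 and every replicate individually at or above 50; inconclusive = only one of the two criteria met; inactive = mean below 50 and not all replicates reaching 50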;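 note: 0% = plate neutral controls and 100% = maraviroc near 300 nM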
NSD2 inh – inhibitors of human histone methyltransferase NSD2. AID 743445. actives 0.54% (n = 310,000). inhibition, % at 12.5 µM. NSD2 peptide methylation, AlphaScreen, 120 min; in the data active = inhibition above about 50%
Target sequence (O96028 whole entry, looked up): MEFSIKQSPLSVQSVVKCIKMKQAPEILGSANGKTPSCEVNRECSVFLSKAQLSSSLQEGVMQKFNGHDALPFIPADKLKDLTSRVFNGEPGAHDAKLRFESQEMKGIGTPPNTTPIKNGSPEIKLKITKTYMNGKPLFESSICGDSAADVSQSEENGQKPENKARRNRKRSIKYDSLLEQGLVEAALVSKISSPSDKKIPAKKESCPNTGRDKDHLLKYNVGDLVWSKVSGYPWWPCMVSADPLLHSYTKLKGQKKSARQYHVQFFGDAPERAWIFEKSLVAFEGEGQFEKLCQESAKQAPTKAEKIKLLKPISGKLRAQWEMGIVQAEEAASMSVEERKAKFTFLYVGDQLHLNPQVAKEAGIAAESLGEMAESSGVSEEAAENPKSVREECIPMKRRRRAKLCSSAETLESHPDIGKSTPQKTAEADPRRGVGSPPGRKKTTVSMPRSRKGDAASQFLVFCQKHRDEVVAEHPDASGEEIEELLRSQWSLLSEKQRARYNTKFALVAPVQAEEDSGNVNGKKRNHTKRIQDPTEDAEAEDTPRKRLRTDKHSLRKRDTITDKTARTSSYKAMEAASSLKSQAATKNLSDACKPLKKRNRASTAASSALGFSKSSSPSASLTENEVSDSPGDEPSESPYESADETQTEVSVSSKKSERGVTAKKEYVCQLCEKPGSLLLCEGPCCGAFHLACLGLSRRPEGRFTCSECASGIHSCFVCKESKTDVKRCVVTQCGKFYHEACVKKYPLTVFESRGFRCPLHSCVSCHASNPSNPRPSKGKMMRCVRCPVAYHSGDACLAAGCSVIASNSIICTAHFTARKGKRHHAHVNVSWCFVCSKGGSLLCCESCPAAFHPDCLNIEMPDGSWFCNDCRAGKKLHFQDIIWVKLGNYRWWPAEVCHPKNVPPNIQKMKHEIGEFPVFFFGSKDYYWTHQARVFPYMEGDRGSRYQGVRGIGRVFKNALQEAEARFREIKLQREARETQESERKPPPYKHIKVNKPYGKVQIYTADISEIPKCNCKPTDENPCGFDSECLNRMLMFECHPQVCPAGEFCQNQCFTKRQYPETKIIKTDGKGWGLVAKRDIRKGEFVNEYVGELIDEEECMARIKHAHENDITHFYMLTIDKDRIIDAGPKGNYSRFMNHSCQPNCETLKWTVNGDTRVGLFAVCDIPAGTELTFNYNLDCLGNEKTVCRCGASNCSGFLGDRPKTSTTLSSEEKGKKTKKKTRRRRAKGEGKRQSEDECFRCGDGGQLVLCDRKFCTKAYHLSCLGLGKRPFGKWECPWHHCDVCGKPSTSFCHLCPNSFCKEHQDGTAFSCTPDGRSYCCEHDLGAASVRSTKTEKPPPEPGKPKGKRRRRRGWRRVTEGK
AF4-AF9 inh – inhibitors of human MLL-AF4/AF9 interaction; inhibition, % at 10 µM; AID 651704; AlphaScreen, biotin-AF4 peptide binding to FLAG-AF9; P42568; actives 0.47% (n = 350,000);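 active = every replicate reaching a set inhibition limit, whatever the replicate mean, cut at about 25% in these data; inconclusive = mean inhibition reaches that limit but some replicates miss it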;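 note: 0% = plate neutral control median and 100% = total signal loss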
INS-1E GSIS act – primary screen for activators of insulin secretion dependent on glucose, INS-1E cells, GLuc reporter luminescence; INS-1E GLuc reporter insulin secretion, 2-3 h; activation, % at 16.6 µM; actives 0.61% (n = 370,000);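 active = lowest replicate activation of at least 40%, so every replicate reaches that level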;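 note: 0% = median of neutral control wells and 100% = median of IBMX positive control wells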
* = called active by the depositor; u = inconclusive; x = not tested or not shown; [ ] = remark or other dose. This is a sample that favours compounds with a hit; in the whole collection about 2.1% have one here.

SMILES	PGC1a acetyl inh	Env fusion inh	NSD2 inh	AF4-AF9 inh	INS-1E GSIS act
CCN(CC)CCNC(=O)Cn1nc(Cc2ccncc2)c2ccccc2c1=O	-8.0	-12.3	2.3	-3.0	15.4
Clc1ccc(OCCOCCN2CCCCC2)c(Br)c1	-5.4	-8.9	3.4	x	x
COc1ccc(-c2[nH]c(-c3ccccc3)nc2SCC(=O)NC2CCCC2)cc1	-11.9	-0.2	x	10.9	-15.4
CS(=O)(=O)c1ccc(C(=O)N2CCN(Cc3ccccc3)CC2)cc1	1.0	6.1	-0.4	0.9	15.5
CCC(=O)OCCNc1cc(Sc2nccn2C)c2nonc2c1[N+](=O)[O-]	x	-183.7	x	x	111.4*
Clc1ccccc1C1=Nn2c(nnc2-c2ccncc2)SC1	18.5	92.0*	1.0	x	x
Cc1nn(C)c(C)c1NS(=O)(=O)c1cccc(Br)c1	x	2.3	-1.8	-1.6	15.2
CCCCc1nnc2c(N(C)S(=O)(=O)c3ccc(C)cc3)nc3ccccc3n12	-7.6	9.7	1.1	-22.7	16.0
CCSc1nc(-c2ccc(OC)cc2)cc(-c2ccccc2)c1C#N	24.3	x	-0.4	-6.7	x
CO[C@H]1CN(C)C(=O)c2cc(NS(=O)(=O)CC(F)(F)F)ccc2OC[C@H](C)N(CC2CCCCC2)C[C@H]1C	17.8	42.6[16.7 µM]	x	-1.8	-0.7
O=C(Cn1ncc2c3ccccc3n(Cc3ccccc3F)c2c1=O)NCCN1CCOCC1	-6.9	1.8	-6.5	0.5	5.4
CCOc1ccc(-n2nc3c(Cl)nnc(C)c3c2C)cc1	-3.8	x	-0.9	58.1*	5.0
Cc1cccc(/C=C/C(=O)c2ccc([N+](=O)[O-])o2)c1	x	-82.0	x	-0.4	-36.8
Fc1ccc(CN2CCCCCCC2)cc1	-7.4	x	1.1	-3.9	2.9
CCOC(=O)c1sc(NC(=O)c2ccc3nc[nH]c3c2)nc1C	x	-23.4	4.4	1.8	15.6
C[C@H](CO)N1C[C@H](C)[C@H](CN(C)CC2CC2)Oc2cc(/C=C/c3ccccc3)ccc2S1(=O)=O	-16.4	20.5[16.7 µM]	x	25.7*	-0.2
COc1ccc(NC(=O)Nc2ccc3c(c2)N(C)C(=O)CS3)cc1OC	2.6	-18.8	x	0.5	1.1
CCOC(=O)c1ccc(Nc2ncnc3ccc(C)cc23)cc1	-3.6	x	-1.1	x	85.2*
COc1ccc(OC)c(C2=Nn3c(nnc3-c3ccncc3)SC2)c1	-10.4	10.1	2.0	3.5	40.6*
CCN(CC)S(=O)(=O)c1ccc(OC(C)C)c(NC(=O)c2c3c(nc4ccccc24)CCN(Cc2ccccc2)C3)c1	-0.6	58.9*	-1.3	-30.8	7.2
CC(=O)Nc1cccc(NC(=O)CSc2nnc3ccc(-c4ccccn4)nn23)c1	x	-45.2	-2.6	-0.3	9.3
O=C(NCCCCCCNC(=O)c1cncc(O)c1)c1cncc(O)c1	2.6	-1.1	-0.3	9.0	23.3
CCc1nc2c(OCc3ccc(C(F)(F)F)cc3)cccn2c1N(C)C(=O)c1ccc(C)cc1	3.8	56.7*	0.4	4.3	x
COc1ccc(CNC(=O)c2cnn3c(C(F)F)cc(C)nc23)cc1	-7.2	x	5.5	x	79.8*
O=C(Nc1ccccc1)c1ccc(CN2CCc3ccccc3C2)cc1	7.1	61.0*	-2.9	-0.7	-36.0
SMILES	PGC1a acetyl inh	Env fusion inh	NSD2 inh	AF4-AF9 inh	INS-1E GSIS act
CC(C)(C)n1nnnc1C(c1ccc(C(F)(F)F)cc1)N(Cc1ccc(F)cc1)Cc1ccco1 (centres undefined)	-9.9	x	x	x	x
CCCCCc1cc(=O)oc2c(C(CCN(CC)CC)c3cc(OC)c(OC)c(OC)c3)c(OC)cc(OC)c12 (centres undefined)	x	-7.8	x	13.2	62.9*
CC1(C)CC(=O)C(C=NC2CC(C)(C)NC(C)(C)C2)=C(O)C1	-4.2	x	-1.2	x	44.1*
CC1CCCN(c2nc(NCc3ccco3)nc(N)c2[N+](=O)[O-])C1 (centres undefined)	x	13.1	10.2	u	27.0
CCOc1ccccc1/C=N/N1CCN(Cc2ccccc2)CC1	10.3	8.2	11.3	27.5*	-6.6
COc1ccc(C2=Nn3c(nnc3-c3ccc(OC)cc3)SC2)cc1	-11.4	-1.1	0.4	x	x
O=C(C[C@@H]1C[C@H]2c3cc(NC(=O)NC4CCCCC4)ccc3O[C@H]2[C@@H](CO)O1)NCc1ccncc1	-2.0	61.5*[16.7 µM]	x	-19.1	2.0
C[C@@H]1CN([C@@H](C)CO)S(=O)(=O)c2ccc(C#Cc3ccccn3)cc2O[C@@H]1CN(C)Cc1cccc(F)c1	-16.4	-59.5[16.7 µM]	x	-0.4	-36.8
COc1ccc(C(=O)N2CCN(c3ccc([N+](=O)[O-])c(NCCc4ccc(OC)c(OC)c4)c3)CC2)cc1	3.5	76.8*	-0.1	x	-46.2
O=C1C(Nc2ccccc2)=C/C(=N/S(=O)(=O)c2cccs2)c2ccccc21	59.3*	x	x	x	x
COc1ccc(NC(=O)CCCOc2ccc(Cl)c(C)c2)cc1S(=O)(=O)N1CCOCC1	-23.9	58.9*	2.2	-2.4	-45.2
COc1ccccc1C(=O)NCC(=O)OCC(=O)Nc1cccc(S(=O)(=O)N2CCCCCC2)c1	5.9	-1.0	-1.2	-1.6	-22.6
Cc1ccc(S(=O)(=O)/N=C2\C=C(Nc3ccc(O)cc3)C(=O)c3ccccc32)cc1	86.5*	x	33.7	x	x
C[C@H]1CN([C@@H](C)CO)C(=O)Cc2cc(N(C)C)ccc2O[C@@H]1CN(C)Cc1ccc(Oc2ccccc2)cc1	33.0	-28.9[16.7 µM]	x	26.4*	4.7
CCC1CCCCN1C(=O)CSc1nc(N)cc(=O)[nH]1 (centres undefined)	4.7	-2.4	-0.7	-1.2	1.4
COc1ccc(CCN2CC(C(=O)NCc3cc(C)on3)CCC2=O)cc1 (centres undefined)	2.8	7.6	15.7	-0.8	24.6
C[C@@H]1CN([C@H](C)CO)C(=O)c2cc(NC(=O)Cc3ccccc3)ccc2O[C@@H](C)CCCCO[C@@H]1CN(C)Cc1ccc(C(F)(F)F)cc1	1.1	65.1*[16.7 µM]	x	x	-11.4
C[C@H]1CCC/C=C/[C@@H]2C[C@H](O)C[C@H]2[C@H](O)[C@H](S(=O)c2ccc(O)cc2)CC(=O)O1 (some centres undefined)	66.3*	48.4	x	7.9	x
CC(C)NC(=O)Nc1ccc2c(c1)C(=O)N([C@H](C)CO)C[C@@H](C)[C@H](CN(C)C(=O)Nc1ccc(C(F)(F)F)cc1)OCCCC[C@@H](C)O2	9.7	-12.0[16.7 µM]	x	-1.4	-5.7
COc1ccc(CN2CCN(Cc3ccc(CO)o3)CC2CCO)cc1C (centres undefined)	-0.5	6.6	-2.5	-29.1	-9.7
CCCCCCCCN1C(=O)[C@H](CC(=O)N2CCOCC2)C[C@@]2(C(=O)OC)CC(C)(C)CC=C12	x	17.6	x	-0.7	-20.1
CNc1nc2c(c(=O)n(C)c(=O)n2C)n1Cc1ccccc1	3.1	68.6*	-2.3	x	x
CCN1CCN(C(=S)NC(C)c2ccccc2)CC1 (centres undefined)	x	0.8	-0.3	x	29.4
CCCCCc1cc(=O)oc2c(C(CCN3CCCCC3)c3ccc4c(c3)OCO4)c(OC)cc(OC)c12 (centres undefined)	14.8	-8.3	x	26.8*	94.7
CSc1nc(-c2ccccc2)c(C#N)c(=O)[nH]1	0.8	-0.5	-1.0	x	-15.3
